For 14 compounds, growth results are on record in PubChem BioAssay (NCI).

Some test systems named below: NCI-H226 lung; NCI-H322M lung; HOP-62 NSCLC; NCI-H460 lung; HOP-92 NSCLC; A549/ATCC NSCLC; 786-0 renal; COLO 205 colon; NCI-H522 lung.
What all share (assay): NCI-60 one-dose screen, 48 h (100 = growth as untreated, 0 = no growth, -100 = all killed)
What all share (conditions): 10 µM unless noted

About 83,000 compounds went through this panel and 20% of them were active in at least one assay; those are over-represented in the sample as a whole.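 Compound tested at a single concentration for 48 hours in 96-well plates; a percent growth value below 10 was scored as active.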 Values without a mark were called inactive. Calls of active or inactive are those of the source.

Take `C#CCOc1cc(N(CC)CC)ccc1C(C(=O)NC(C)(C)C)N(C(=O)C1CCc2cc(F)ccc2O1)c1ccc(F)c(Cl)c1` (centres undefined): the growth was 62.8% in the experiment on NCI-H226 lung; 89.5% in the experiment with NCI-H322M lung; 77.5% with HOP-62 NSCLC; 53.2% in the experiment with NCI-H460 lung; 48.2% in the experiment on HOP-92 NSCLC; 65.9% in the experiment with A549/ATCC NSCLC. The growth was 58.7% in the experiment with 786-0 renal and 63.1% with COLO 205 colon.

Turning to `C#CCOc1cc(N(CC)CC)ccc1C(C(=O)NC(C)(C)C)N(C(=O)C1CCc2cc(F)ccc2O1)c1cc(C)cc(C)c1` (centres undefined), the growth in the experiment on NCI-H226 lung is 33.3%; in the experiment on NCI-H322M lung, 66.6%; with HOP-62 NSCLC it was 52.4%; in the experiment with NCI-H460 lung, 30.4%; in the experiment with HOP-92 NSCLC, 9.21% (active); in the experiment on NCI-H522 lung it was 19.6%. The growth with A549/ATCC NSCLC is 36.1%; in the experiment with 786-0 renal, 36.3%; with COLO 205 colon it was 31.3%.

As to `COc1ccc(NC(=O)[C@H](C)N)cc1C(=O)Nc1cccc(C2CC(=O)c3c(cc(OC)c(OC)c3OC)O2)c1` (some centres undefined), the growth in the experiment with NCI-H226 lung is 85.5%; in the experiment with NCI-H322M lung it was 96.9%; with HOP-62 NSCLC it was 113%; in the experiment on HOP-92 NSCLC it was 69.4%; with NCI-H522 lung, 81.7%; with A549/ATCC NSCLC it was 93.4%. Moreover, the growth is 91.1% in the experiment with 786-0 renal and 115% in the experiment on COLO 205 colon.

Turning to `COc1ccc(Cc2nn(CC(=O)N/N=C/c3ccc(F)cc3)c(=O)c3c(C)noc23)cc1`, the growth is 27.4% in the experiment with NCI-H226 lung; -53.1% (active) with HOP-62 NSCLC; 13.3% in the experiment with NCI-H460 lung; -20.5% (active) in the experiment on HOP-92 NSCLC; 64.5% in the experiment on NCI-H522 lung; 14% in the experiment with A549/ATCC NSCLC. In addition, the growth in the experiment with 786-0 renal is -20.9% (active); in the experiment on COLO 205 colon it was 59.3%.

`CCN(CC)c1ccc(/C=N/Nc2nc(-c3ccc(C)cc3)cs2)c(O)c1`: the growth in the experiment with NCI-H226 lung was 63.7%; in the experiment with NCI-H322M lung, 98.1%; with HOP-62 NSCLC it was 109%; with NCI-H460 lung it was 111%; with HOP-92 NSCLC, 108%; in the experiment with NCI-H522 lung, 65.2%. Further, the growth was 92.2% in the experiment on A549/ATCC NSCLC, 96.2% in the experiment on 786-0 renal and 110% in the experiment with COLO 205 colon.

Turning to `Cn1cc(-c2cc3nc(-c4c[nH]c5ccc(Cl)cc45)cc(N)n3n2)c2ccccc21`, the growth with NCI-H322M lung was -82% (active); in the experiment on HOP-62 NSCLC it was -72.3% (active); in the experiment on NCI-H460 lung, -5.5% (active); in the experiment with HOP-92 NSCLC, -76.5% (active); in the experiment with NCI-H522 lung it was -76.5% (active); in the experiment on A549/ATCC NSCLC, -75% (active). For the same compound, the growth in the experiment with 786-0 renal is -89% (active); with COLO 205 colon, -87.4% (active).

In the case of `Cn1cc(-c2cc(N)n3nc(-c4cn(C)c5ccccc45)cc3n2)c2cc(Br)ccc21`, the growth was 7.11% (active) in the experiment on NCI-H322M lung; -45.2% (active) with HOP-62 NSCLC; -24.2% (active) with NCI-H460 lung; -59% (active) with HOP-92 NSCLC; -62.7% (active) in the experiment on NCI-H522 lung; 4.06% (active) with A549/ATCC NSCLC. Besides, the values for the growth in the experiment on 786-0 renal and with COLO 205 colon were -85% (active) and -79.1% (active), respectively.

Turning to `C#CCOc1cc(N(CC)CC)ccc1C(C(=O)NC(C)(C)C)N(C(=O)C1CCc2cc(F)ccc2O1)c1ccccc1F` (centres undefined), the growth with NCI-H226 lung is 34.4%; in the experiment on HOP-62 NSCLC, 49.5%; in the experiment with NCI-H460 lung, 30.1%; in the experiment on HOP-92 NSCLC, 18.6%; with NCI-H522 lung, 31.2%; in the experiment with A549/ATCC NSCLC, 35.2%. Moreover, the growth is 44.1% in the experiment on 786-0 renal and 12.9% in the experiment with COLO 205 colon.

With `CCOC(=O)C1=C(N)N(c2ccccc2)C2=C(C(=O)CC(C)(C)C2)C1c1ccc([N+](=O)[O-])cc1` (centres undefined), the growth was 88% with NCI-H226 lung; 97.9% with NCI-H322M lung; 99% in the experiment with HOP-62 NSCLC; 89.8% in the experiment with NCI-H460 lung; 106% in the experiment with HOP-92 NSCLC; 91.5% with A549/ATCC NSCLC. Also, the growth in the experiment with 786-0 renal is 93.7%; in the experiment on COLO 205 colon it was 101%.

On to `CCOC(=O)/C=C/c1cccc2c1C(=O)NC(C)(c1cc3cc(Br)ccc3oc1=O)N2` (centres undefined), for which the growth is 88% in the experiment with NCI-H322M lung; 65.6% in the experiment on HOP-62 NSCLC; 40.2% with HOP-92 NSCLC; 29.1% with NCI-H522 lung; 40.1% in the experiment on A549/ATCC NSCLC; 59.4% in the experiment on 786-0 renal. Moreover, in the experiment on COLO 205 colon, the growth was 46.5%.

Take `Cc1ccc(NC(=O)CN2CCN(c3ncnc4c3cnn4-c3ccccc3)CC2)cc1`: the growth is 76.5% in the experiment with NCI-H226 lung; 86.5% in the experiment with NCI-H322M lung; 95.6% in the experiment on HOP-62 NSCLC; 74% in the experiment with NCI-H460 lung; 90.9% in the experiment on HOP-92 NSCLC; -41.1% (active) in the experiment with NCI-H522 lung. The growth is 89.1% in the experiment on A549/ATCC NSCLC, 105% in the experiment on 786-0 renal and 111% in the experiment with COLO 205 colon.

As to `COc1cc2nc(SCc3ccccc3)n(-c3ccc(Cl)cc3)c(=O)c2cc1OC`, the growth with NCI-H226 lung is -27.3% (active); with NCI-H322M lung, 3.77% (active); with HOP-62 NSCLC it was -69.2% (active); in the experiment with HOP-92 NSCLC, -30.2% (active); with NCI-H522 lung it was -0.701% (active); with A549/ATCC NSCLC it was -50.6% (active). The results for the growth with 786-0 renal and in the experiment on COLO 205 colon were -57.2% (active) and 3.25% (active), respectively.

Regarding `CC1(C)CC[C@]2(C(=O)O)CC[C@]3(C)C(=CCC4[C@@]5(C)C[C@@H](O)[C@@H]6OC(c7ccccc7F)OC[C@@]6(C)C5CC[C@]43C)C2C1` (some centres undefined), the growth in the experiment on NCI-H226 lung is 27.9%; with HOP-62 NSCLC, 22.1%; in the experiment with NCI-H460 lung it was 3.39% (active); in the experiment with HOP-92 NSCLC it was 5.75% (active); with NCI-H522 lung, 5.45% (active); in the experiment on A549/ATCC NSCLC, 14.2%. Further, the growth is 16.8% in the experiment on 786-0 renal and -44% (active) in the experiment with COLO 205 colon.

With `C#CCOc1ccc(/C=N/Nc2nc(-c3ccc(Cl)cc3)cs2)cc1OC`, the growth in the experiment with NCI-H226 lung was 56.3%; in the experiment with NCI-H322M lung, 89.3%; with HOP-62 NSCLC, 84.7%; with HOP-92 NSCLC, 48.8%; in the experiment on NCI-H522 lung it was 47.5%; in the experiment on A549/ATCC NSCLC it was 64.4%. Further, the growth is 69.2% with 786-0 renal and 54.7% in the experiment with COLO 205 colon.
